Experimental data as given in the supplement of paper PMC11417369.
± gives the standard deviation of the averaged measurements. Whole data set: some 25,000 sequences, median “ln(normalized median fluorescence intensity)” near 10, cut for the highest 2% near 12. For the sample, the highest values were picked, then their nearest neighbours and some sequences at random.

test system: PfAP2-G AP2 domain (GST-tagged); assay: gcPBM binding intensity (ln(normalized median fluorescence intensity)); higher = stronger DNA binding
Method in brief: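 Binding of GST-tagged P. falciparum DNA-binding domains, expressed in E. coli and used at about 25 μg on average, was carried out for 1 h in 1× PBS containing 1% milk, 0.2 mg/ml BSA, 0.5% salmon testes DNA and 0.03% Triton X-100. The target was an Agilent 4 × 180k array of primer-extended double-stranded 36-bp intergenic genomic probes plus negative controls, read with Alexa488 anti-GST antibody at 488 nm. Binding intensity is the highest Masliner-normalised natural-log median intensity across replicate spots of either probe orientation.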

Sequence | gcPBM binding intensity (ln)
TTTTATTTACACAGTGGTACTATTAAAAATTAATGA [XGTACX_site6737] | 11 ± 0.7
AAAAAAAAAAAAAGGTGTACAAGTATAATTACATAA [XGTACX_site534] | 11.5 ± 0.95
AAAAAAAAAAAAAGTACACACATACATATAAATATA [CACACA_site8533] | 11.5 ± 0.86
TATAAATAAAAGTGTACACACATTAAAATCAAACGT [CACACA_site5316] | 11.7 ± 0.89
TGTATGTATGTATTATTTGTTATTTTAATTTTTTTG [TGCATGCA_negctrl_site256] | 10.36 ± 0.085
TAAAAGTATATATATACACACATAAATATATATGTA [CACACA_site663] | 9.86 ± 0.14
ATTTAAGTAGTACATACACACACATATACAAAAAGA [CACACA_site9317] | 11.7 ± 1.3
ATAAAATAAAAAAGTAGTACACACTTCACGATATTT [XGTACX_site8289] | 11.5 ± 0.84
TTTTGTGGAGGATGGTGTACGGTATTGTATTATTAC [XGTACX_site1942] | 11.1 ± 0.64
CATAAAAATGGATACACACACATAATATATATATAT [CACACA_site3619] | 10.2 ± 0.3
ATAATTATATATTTATGTACGCATAAATATTTATAT [XGTACX_site5765] | 11.5 ± 1.2
CATATTTTGAACTTCACACATATATATATATATATA [CACACA_site4228] | 10.3 ± 0.54
TTTATATATTTTAGGAGTACATTAAATTATACCTTA [XGTACX_site5600] | 11.5 ± 0.89
AAAAAATTAATATTGACACACATTTTTAAGAATAAT [CACACA_site239] | 10.1 ± 0.16
ATAAATCATAAGGAGAGTACATAAATAAAATAATCA [XGTACX_site8825] | 11.2 ± 0.71
TTTTTTGCTAAGTGTACACAAATGTTTATTAATTTA [CACACA_site5859] | 11.7 ± 1
AATGATTGATTTTATTGTACGTACTCGGAATATGGT [XGTACX_site4976] | 11.8 ± 1
TAATAATAAAAAATACGTACATATTATTTATATATG [XGTACX_site853] | 11.4 ± 0.76
GCTATTTATTTATATTGTACTTTTTTTTTTTTTTTT [XGTACX_site3624] | 11.7 ± 1.1
CAAACAAACGGACACACACACACACCCAAAAATGAT [CACACA_site5363] | 11.2 ± 0.69
ATTTTATCTTTAAACTGTACGTATTAATATGTAGAA [XGTACX_site3077] | 11.7 ± 1.1
GTAAATACACATATGTGTACATATATATATATATAT [XGTACX_site3696] | 11.5 ± 0.86
GTTAAGAATATATAATGTACTTATTTTAATATAGTA [XGTACX_site6088] | 11.1 ± 0.84

Sequence | gcPBM binding intensity (ln)
ATTCCAAAAAAATCAAGTACTAATTTATTATATTAC [XGTACX_site3920] | 10.9 ± 0.49
TTCTATATATATATAGACAAACGATAAAATAAAAAA [GTGCAC_negctrl_site142] | 10.1 ± 0.23
AATGTACACCCACCCACACACAAACAAATATATATA [CACACA_site5521] | 11.4 ± 0.92
TCAAAAATAAAGATCACACATATATATATATATATA [CACACA_site4381] | 10.3 ± 0.99
AATAAAAAACTACAATATACAAAATTATTAAATCAA [GTGCAC_negctrl_site703] | 9.56 ± 0.35
ATTTTTTTACTGCAACCATATTTTTCCCTTTTATTC [CACACA_negctrl_site1282] | 10.12 ± 0.085
TCTTTTAAACAGTACACACACACATATATATATATA [CACACA_site924] | 11.2 ± 0.69
AAAAAAAAAAGACACACACACACACGGAGATATATA [CACACA_site6216] | 10.1 ± 0.22
TAATGTATGAAATAAACACACAAGTAAGTACATAAA [CACACA_site2451] | 11.6 ± 0.98
AAAGAAAATAGGTGTACACATAATAAATACAGCTAT [CACACA_site5917] | 11.7 ± 1.1
TATATATAAGAAAAAAGTACAGATATATATATATTC [XGTACX_site4788] | 11.6 ± 1.1
TTTTTTTAAAATATGAGTACATAATATTGTAAAAAT [XGTACX_site6536] | 11.4 ± 0.9
ACGTATGTATATTACACACATACATATTATTCACTA [CACACA_site204] | 10.1 ± 0.16
TTAAAAAAAAAAAGGTGTACTATAATTTAATATCAC [XGTACX_site6316] | 11.6 ± 1.1
TTCTTACATGAGTGTACACACTTTTTTTCAGAAAAT [CACACA_site4215] | 11.7 ± 1
CAAAGATAAAATGATGCACACAAAAGGGTGTAATAT [CACACA_site8499] | 10.25 ± 0.014
TTATATTTAGTATATGCACACTTTATGTTTGTTATT [CACACA_site5163] | 9.955 ± 0.035
TATATAATGGTAAAAACACACAAATATGAAGATGTT [CACACA_site722] | 9.87 ± 0.16
ATAAAAATAAATAAATGTACATATATATATATATAT [XGTACX_site1277] | 11.1 ± 0.58
TATATTTATATAATATGTACATATTTTTTAATATTT [XGTACX_site3834] | 11.2 ± 0.72
TTTTTTTTAAGAGATAGTACATAAATATTATAATAT [XGTACX_site4685] | 11.1 ± 0.86
TTTAATAATTATTAAAGTACAAAATAAATATTGAAT [XGTACX_site7538] | 11 ± 0.62
